# PubChem BioAssay (NCI)
# The panel holds about 83,000 compounds, 20% with a hit somewhere; the sample as a whole holds those more often.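 The endpoint reported here, percent growth, reads 100 for growth as untreated, 0 for no net growth and -100 for all cells dead.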 A number with no mark means an inactive call. The source made the active and inactive calls. How the source made its calls: active means growth percent below 10; inactive means the rest.
# Legend:
# Assay in all cases: NCI-60 one-dose screen, 48 h (100 = growth as untreated, 0 = no growth, -100 = all killed)
# Details in all cases: 10 µM
# NCI-H23 lung = system: NCI-H23 lung
# NCI-H226 lung = system: NCI-H226 lung
# NCI-H322M lung = system: NCI-H322M lung
# HOP-62 NSCLC = system: HOP-62 NSCLC
# NCI-H460 lung = system: NCI-H460 lung
# NCI-H522 lung = system: NCI-H522 lung
# A549/ATCC NSCLC = system: A549/ATCC NSCLC
# 786-0 renal = system: 786-0 renal
# COLO 205 colon = system: COLO 205 colon
# DU-145 prostate = system: DU-145 prostate
# K-562 leukemia = system: K-562 leukemia
# MALME-3M melanoma = system: MALME-3M melanoma
# MDA-MB-231 breast = system: MDA-MB-231 breast
# RXF 393 renal = system: RXF 393 renal
# SF-268 CNS = system: SF-268 CNS
# SF-295 CNS = system: SF-295 CNS
# SF-539 CNS = system: SF-539 CNS
# UACC-257 melanoma = system: UACC-257 melanoma
# M14 melanoma = system: M14 melanoma
# HCT-15 colon = system: HCT-15 colon
Structure (SMILES),growth (NCI-H23 lung),growth (NCI-H226 lung),growth (NCI-H322M lung),growth (HOP-62 NSCLC),growth (NCI-H460 lung),growth (NCI-H522 lung),growth (A549/ATCC NSCLC),growth (786-0 renal),growth (COLO 205 colon),growth (DU-145 prostate),growth (K-562 leukemia),growth (MALME-3M melanoma),growth (MDA-MB-231 breast),growth (RXF 393 renal),growth (SF-268 CNS),growth (SF-295 CNS),growth (SF-539 CNS),growth (UACC-257 melanoma),growth (M14 melanoma),growth (HCT-15 colon)
CN(C)c1ccc(/C=C/C=N/NC(=O)c2cc(O)c(O)c(O)c2)cc1,99.6%,101%,93.7%,103%,107%,-31.8% (active),98%,103%,94.1%,109%,27.1%,88.9%,85.4%,99.4%,94.6%,103%,89.8%,92.8%,96.9%,94.2%
COc1cc2nc(Nc3cccc(NC(C)=O)c3)nc(N)c2cc1OC,135%,90.9%,120%,94.4%,110%,93.2%,105%,94.7%,109%,90.2%,103%,101%,86.9%,94.1%,92.3%,131%,101%,98.3%,107%,93.8%
CCC(=O)N1C/C(=C/c2ccc(Br)cc2)C(=O)/C(=C/c2ccc(Br)cc2)C1,-46.2% (active),-62.8% (active),-27.2% (active),-67.4% (active),-46.8% (active),-79.6% (active),-27.2% (active),-77.3% (active),-93.1% (active),-65.4% (active),0.563% (active),-67.9% (active),-46.7% (active),-92.7% (active),-38.5% (active),-34.7% (active),-81.2% (active),-46.1% (active),-76.6% (active),-32.3% (active)
O=C(Nc1ccc(CN2CCc3nc4cc(O)c(O)cc4cc32)cc1)c1ccc(Cl)c(Cl)c1,105%,78.7%,94%,107%,102%,101%,111%,104%,99.4%,104%,115%,93%,103%,89.4%,96.6%,101%,94.2%,103%,98.4%,101%
O=C1/C(=C/c2ccc(Cl)cc2)SC(=Nc2ccc(Cl)cc2)N1Cc1nc2ccccc2[nH]1,78.7%,81.5%,95.4%,68.6%,85.3%,76.4%,70.8%,92.3%,98%,93.7%,58.2%,48.9%,59.2%,91.5%,74.4%,68.2%,101%,87.2%,92.4%,64.1%
CCCCCCN1C(=O)C2=C(c3ccc(Cl)cc3)Nc3c(c(C)nn3-c3ccccc3)C2c2ccccc21 (stereo not given),98.6%,77.5%,90.5%,96.8%,106%,80.7%,85.2%,89%,106%,104%,85.3%,90.9%,103%,83.7%,103%,92.4%,105%,90.7%,103%,93.4%
Cc1ccc(NC(=O)Nc2c(Cl)cccc2Cl)cn1,109%,140%,119%,107%,106%,-10.6% (active),57.3%,113%,135%,123%,47.7%,109%,95.4%,77.3%,116%,117%,97.7%,99.6%,96.1%,100%
CC(=O)C1CCC2C3CC(F)C4=CC(=O)CCC4(C)C3C(O)CC12C (stereo not given),104%,85.9%,90.9%,93%,103%,85.8%,82.3%,96.3%,104%,110%,86.1%,86.6%,98.8%,118%,106%,97.8%,101%,98.6%,93.6%,108%
CCCC(F)C(=O)O (stereo not given),105%,114%,90.9%,113%,106%,89.5%,92%,97.2%,108%,117%,97.6%,103%,111%,117%,107%,83.5%,102%,92.2%,97.5%,100%
CC(=O)n1c(-c2ccc(Cl)c(Cl)c2)cn(-c2ccc(Cl)cc2)c1=O,27.5%,76.2%,69%,-29.1% (active),3.52% (active),36.7%,-10.1% (active),2.32% (active),-19.2% (active),0.358% (active),-35% (active),26.6%,33.3%,-31.2% (active),-32.7% (active),1.9% (active),-33.2% (active),57.5%,34%,59%
O=C(Nc1ccc(CO)cc1)c1ccccc1Nc1ccnc(C(F)(F)F)c1,96.5%,105%,113%,95.4%,103%,93.7%,99.5%,102%,104%,106%,93.7%,92.5%,96.9%,120%,99.3%,111%,101%,102%,99.8%,103%
COc1cccc(NC(=O)c2sc3nc4c(cc3c2N)C(O)CCC4)c1 (stereo not given),33.1%,66.9%,44.5%,32.6%,10.2%,-10.5% (active),22.3%,43.5%,-7.73% (active),-10.9% (active),7.8% (active),81.3%,23.9%,-0.406% (active),30.6%,5.44% (active),-17.6% (active),55%,11.8%,19.4%
COc1ccc(/C=C2/CN(C(=O)c3ccccc3F)C/C(=C\c3ccc(OC)cc3)C2=O)cc1,73.6%,57.8%,82.9%,75.8%,94%,38.3%,63.2%,56.9%,59.1%,42.1%,2.77% (active),62.1%,70.5%,12.5%,51.5%,50.1%,93.1%,71.2%,1.05% (active),18.2%
O=C(O)CCCCSc1ncnc2nc[nH]c12,103%,98.6%,90.2%,96.7%,109%,84.1%,101%,97.2%,103%,101%,102%,96.2%,113%,105%,98.9%,101%,102%,99.6%,103%,102%
COc1cc(-c2cc(/C=C3\C(=O)Nc4ccccc43)[nH]n2)cc(OC)c1OC,56%,66.3%,68.6%,65%,74.7%,64.5%,54.6%,84.2%,32.3%,82.5%,31.7%,1.21% (active),49.9%,79.3%,74.8%,70.6%,67.8%,23%,32.8%,36.9%
